LANA-H2B inh = blocks KSHV LANA binding to histone H2A/H2B; Q9QR71; cell-free LANA-H2A/H2B peptide, fluorescence polarization; inhibition, % (concentration not given with the values); actives 0.6% (n = 320,000); in the data active means inhibition mostly above about 10%, no sharp cut-off; inactive means mostly below about 6.7%
Mot1-301 SUMO = SUMOylation pathway inhibition by Mot1-301 growth rescue; S. cerevisiae Mot1-301 growth rescue, ATP luminescence, 38.5C; percent above DMSO median, 100 means doubled; actives 1% (n = 320,000); AID 2716; growth rescue, % at 18.8 µM;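 active means every valid replicate shows activation above 250% relative to neutral control wells; inactive means the rest, any valid replicate at or below 250%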
IDE cell inh = inhibits human insulin-degrading enzyme in HEK cells | FAbetaB cleavage, fluorescence polarization | inhibition, % at 5.59 µM | actives 0.41% (n = 320,000) | AID 434962;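 active means percent inhibition above the average of all tested compounds plus 3 SD, set per screening campaign, cut at about 16% in these data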;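 further: IDE supplied by intact live HEK cells; FP after avidin binding of uncleaved biotin substrate so inhibition keeps polarization high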
IDE act = boosts human insulin-degrading enzyme activity in HEK cells. activation, % at 5.96 µM. actives 0.073% (n = 340,000). P14735. FAbeta-B cleavage, fluorescence polarization; 0% vehicle, 100% cell-free pure enzyme wells;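 active means activation above the mean of all tested compounds plus 3 SD, set per screening campaign, cut at about 17% in these data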
HDAC3 inh = blocks human histone deacetylase 3; recombinant HDAC3, fluorogenic peptide/trypsin coupled, fluorescence; O15379; actives 0.15% (n = 320,000); inhibition, % at 8.3 µM; in the data active means inhibition above about 26%, passing the limit was not always enough
Target sequence (O15379 whole entry, looked up): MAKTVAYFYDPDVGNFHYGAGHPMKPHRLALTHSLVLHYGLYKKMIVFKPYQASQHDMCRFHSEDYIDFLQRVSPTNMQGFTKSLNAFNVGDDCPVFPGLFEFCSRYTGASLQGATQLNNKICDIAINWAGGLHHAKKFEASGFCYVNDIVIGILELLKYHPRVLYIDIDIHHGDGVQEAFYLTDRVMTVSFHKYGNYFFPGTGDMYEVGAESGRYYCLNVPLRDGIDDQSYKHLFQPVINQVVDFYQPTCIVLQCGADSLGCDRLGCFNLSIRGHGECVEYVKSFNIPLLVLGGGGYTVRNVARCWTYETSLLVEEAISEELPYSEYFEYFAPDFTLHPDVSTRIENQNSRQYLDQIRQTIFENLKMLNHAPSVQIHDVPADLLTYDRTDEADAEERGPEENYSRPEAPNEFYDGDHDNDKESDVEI
A number is an active result; – = inactive; ? = inconclusive; · = no result shown; + = active, no number; ! = not active in a repeat. Rows were chosen to be rich in hits. Some 2.1% of all compounds tested hit in one or more screens of this group.

SMILES | LANA-H2B inh | Mot1-301 SUMO | IDE cell inh | IDE act | HDAC3 inh
O=C(CNC(=O)c1ccco1)Nc1cccc(Cl)c1 | – | – | – | – | –
O=C(NC1CCOc2ccccc21)c1ccccn1 (stereo not given) | – | – | – | – | –
O=C(c1ccc([N+](=O)[O-])cc1)N(Cc1ccccc1)c1ccccn1 | – | – | – | – | –
O=C(N/N=C/c1cn(-c2ccccc2)nc1-c1ccc2c(c1)OCCO2)c1ccncc1 | – | – | – | 26 | –
Cc1ccc(C)c(NC(=O)C2CCCN(S(=O)(=O)c3c(C)nn(C)c3C)C2)c1 (stereo not given) | – | – | – | – | –
CC(C)C12CN3CC(C(C)C)(CN(C1)C3c1ccccc1)C2O (stereo not given) | 8.5 | – | – | – | –
C[C@@H]1CCC(=O)N(C[C@@H](C)CSc2ccc(Br)cc2)CC1 | – | – | – | – | –
Cc1cc(N2CCN(C)CC2)nc2ccc(NC(=S)N3CCN(c4ccc(Cl)cc4)CC3)cc12 | – | 539.2 | – | – | –
O=C(O)CC/C(=N/Nc1ccc([N+](=O)[O-])cc1)C(=O)O | – | – | – | – | –
CCCCc1cc(=O)oc2c3c(cc(OCC(=O)N4CCC[C@H]4C(=O)O)c12)OC(C)(C)CC3 | – | 721 | – | – | –
CC(=O)Nc1ccc2nc(NC(=O)c3ccc([N+](=O)[O-])s3)sc2c1 | 30 | – | – | · | –
O=C(Nc1ccc2c(c1)OCO2)c1cnc(Cl)c(Cl)c1 | · | · | · | – | ·
C[C@H]1NC(=O)[C@@]2(C)[C@H](c3ccccc3)[C@H]3COc4ccccc4[C@@H]3N2C1=O | – | – | – | – | –
O=C(O)CCc1ccc(-c2ccc(F)cc2)n1CC1CCCO1 (stereo not given) | 37 | – | – | – | –
O=c1sc2ccccc2n1Cc1ccccc1 | – | – | – | – | –
Cc1ccc(C(=O)CSc2cc(C)[nH]c(=O)n2)cc1 | – | – | – | – | 34.3
O=C1CC2(CCN(C(=O)c3cccc(Br)c3)CC2)Oc2ccccc21 | 19 | – | – | – | –
O=C(COc1ccc(S(=O)(=O)N2CCOCC2)cc1Cl)NC1CCCCC1 | – | 338 | – | – | –
Cc1ccc(N(CC(N)=O)C2SC(=O)NC2=O)cc1 (stereo not given) | 22 | – | – | – | –
COc1ccc(OC)c(CC(=O)Nc2cc(S(=O)(=O)N3CCCCC3)ccc2C)c1 | 71.4 | – | – | – | –
CC[C@@]1(C(=O)OC)N[C@H](CN(C)S(=O)(=O)c2ccc(OC)cc2)[C@@H]2C(=O)N(C)C(=O)[C@@H]21 | – | – | – | – | –
Cn1nc(-c2ccccc2F)c2cc(C(=O)Nc3ccc4c(c3)OCCO4)sc21 | – | – | – | – | –
COc1ccc(/C=C2/SC(=S)N(CCCC(=O)Nc3ccccc3C(=O)O)C2=O)cc1 | – | – | – | 22 | –
O=[N+]([O-])c1cccc(C2NCC(c3ccccc3Cl)c3c2[nH]c2ccccc32)c1 (stereo not given) | – | 564 | – | – | –
COc1ccccc1C(=O)NCCC(=O)N(C)CC(=O)Nc1ccc(C)cc1 | – | – | – | – | –
SMILES | LANA-H2B inh | Mot1-301 SUMO | IDE cell inh | IDE act | HDAC3 inh
CN(C)CCNC(=O)C1CC(=O)N(c2ccc(F)c(Cl)c2)C1 (stereo not given) | 93.7 | – | – | – | –
Cc1cc(C)cc(-n2ccn(CC(=O)NCCc3ccccc3)c(=O)c2=O)c1 | – | – | – | – | –
Nc1cccc(N2C(=O)c3cccc4c(N)ccc(c34)C2=O)c1 | 26 | – | – | – | ·
O=C(Nc1ccc(Cl)c(Cl)c1)O/N=C/c1ccncc1 | – | 517.4 | – | – | –
CCOC(=O)CC(=O)CSc1ncnc2c1nnn2-c1ccc(F)cc1 | – | – | – | – | 61
CCOc1ccc(NC(=O)CN(C)C(=O)C2CC(=O)N(Cc3ccco3)C2)cc1OCC (stereo not given) | – | – | – | – | –
N#CC1=C(N)OC2=C(CC/C2=C\c2ccccc2Cl)C1c1ccccc1Cl (stereo not given) | – | – | – | – | –
O=C(CCSCc1ccc(Cl)cc1)NCc1cccnc1 | + | – | – | – | –
CC1CCC(NC(=O)CCS(=O)(=O)c2ccc3c(c2)oc(=O)n3C)CC1 (stereo not given) | – | – | – | – | –
COc1ccccc1OCC(=O)OCC(=O)NCCN1C(=O)CSC1=O | – | – | – | – | ?
COc1ccccc1CNC(=O)CSc1ccc(-c2ccccn2)nn1 | – | 343 | – | – | –
O=C(CSc1n[nH]c(=O)[nH]c1=O)Nc1ccc(SC(F)F)cc1 | – | – | – | – | –
O=C(N/N=C\c1coc2ccccc2c1=O)c1ccco1 | – | 461 | – | – | –
CCNS(=O)(=O)c1ccc(OC)c(C(=O)NC2CCCCC2)c1 | – | 322.7 | – | – | –
CC(C)[C@H](N[C@@H](C)c1ccccc1)c1c(O)ccc2ccccc12 | – | – | – | – | –
COc1ccc(CNC(=O)COC(=O)c2cc(-c3ccc(Cl)s3)nc3ccccc23)cc1 | – | 276 | – | – | –
CCc1ccc(NCc2ccc(OC)c(Cn3ccnc3)c2)cc1 | – | 341 | – | – | –
COc1ccccc1C(=O)Nc1ccc(C(=O)N2CCCCC2)cc1 | – | – | – | – | –
COCCCNC(=O)CNC(=S)N(Cc1ccc(F)cc1)C1CCCCC1 | 30 | – | – | – | –
O=C(COC(=O)c1cc(S(=O)(=O)N2CCOCC2)ccc1F)NC1CCCCC1 | · | · | – | – | ·
Cc1[nH]c(=O)c(C#N)c(C)c1[N+](=O)[O-] | 13 | – | – | – | –
CC(C)CCOc1cccc(OCC(=O)Nc2ccncc2)c1 | – | 317.1 | – | – | –
CC(=O)NS(=O)(=O)c1ccc(NC(=O)CC23CC4CC(CC(Br)(C4)C2)C3)cc1 | – | – | – | – | –
C#CCOc1ccc(C2C(C#N)=C(N)Oc3cc(O)ccc32)cc1 (stereo not given) | – | – | – | – | –
CCOC(=O)c1cnc2c(C)cccc2c1NCCCN1CCOCC1 | – | – | – | – | –
COc1ccc(/C=C/C(=O)Nc2cc(S(=O)(=O)N3CCOCC3)ccc2C)cc1OC | + | – | – | – | –

Screening results: PubChem, several laboratories
